SW480 rerep – induces DNA re-replication in SW480 colon adenocarcinoma cells; 340,000 tested, 1.8% active; SW480 DNA re-replication, Hoechst DNA content imaging, 48 h; Potency, µM (doses to about 46.1 µM), usual class: activators; further: nearly all actives have a fitted effect of over 55% in size
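First, 250 cells per well were seeded. Next, compound or vehicle (23 nL) was pinned in, plates sat 48 hr at 37 C. Finally Hoechst was added for 40 min before fluorescence scanning.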
KCNH2 WT inh – KCNH2 (human, wildtype) channel inhibition. U2OS, BacMam KCNH2, thallium flux FluxOr; hits give low values. 340,000 tested, 0.37% active. activity change, % at 1.84 µM. Q12809. AID 720551;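 active means maximum activity change below -70%; inconclusive means maximum activity change between -70% and -50%; inactive means maximum activity change above -50%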
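U2OS cells transduced with wild-type KCNH2 virus are loaded with FluxOr dye for 45 min, and thallium flux is measured in kinetic reads before and after stimulation buffer. Rate constants are normalized to DMSO controls.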
KB-V1 MDR tox – KB-V1 MDR subline cytotoxicity | KB-V1 MDR cells viability, CellTiter-Glo, 72 h | 400,000 tested, 3.4% active | Potency, µM (series often up to 46.1 µM), most hits filed as cytotoxic | AID 1347076; further: nearly all actives have a fitted effect of over 60% in size
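Cytotoxicity toward P-gp-expressing KB-V1 cells was determined as loss of CellTiter-Glo luminescence after 72 h at 37 degrees C. Compounds were tested in quantitative HTS format across a concentration range, with curves fitted to normalized data.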
KCNH2 3.1 inh – KCNH2 3.1 (human) potassium channel inhibition; U2OS KCNH2 3.1, thallium flux FluxOr; hits give low values; activity change, % (tested at about 1.8 µM); 340,000 tested, 0.95% active; AID 720553;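 active means maximum activity change below -70%; inconclusive means maximum activity change from -70% to -50%; inactive means maximum activity change above -50%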;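 further: thallium influx rate constant from kinetic fluorescence after stimulation buffer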
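We transduce U2OS cells with the mutant 3.1 virus, culture them overnight, load FluxOr with Red40 quencher for 45 min, then add stimulation buffer and read kinetically for 2 min to derive a normalized rate constant.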
KB-3-1 cytotox – kills parental KB-3-1 adenocarcinoma cells | 400,000 tested, 1.4% active | Potency, µM (series often up to 46.1 µM), actives largely listed as cytotoxic | AID 1347075 | KB-3-1 viability, CellTiter-Glo ATP luminescence, 72 h; further: nearly all actives have a fitted effect of over 60% in size
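Cells are dispensed, compounds pinned in, plates held at 37 °C for 72 h, then CellTiter-Glo is added and luminescence read after 10 minutes. Cell line: parental KB-3-1 in phenol-red-free DMEM, 10% FBS.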
MCF10A rerep – DNA re-replication induction in MCF 10a cells. MCF 10A DNA re-replication, Hoechst nuclear intensity, 48 h. Potency, µM (highest dose often 46.1 µM), usual class: activators. 350,000 tested, 2.9% active. AID 624296; further: nearly all actives have a fitted effect of over 50% in size
A number is an active result; . = inactive; ? = inconclusive; / = no result given. The list is not random: actives were taken first. Their share in the collection is about 7.6%. Unless noted, the call rests on the fitted dose curve; in most records, active means well fitted curve in the direction sought with a large enough effect; inconclusive means small, poorly fitted or top-dose-only effect, or another doubt; inactive means no such curve, though single readings can be large; an effect the other way counts as inactive or inconclusive.

SMILES	SW480 rerep	KCNH2 WT inh	KB-V1 MDR tox	KCNH2 3.1 inh	KB-3-1 cytotox	MCF10A rerep
Cc1cccc(NC(=O)c2cc(NC(=O)C3CCCCC3C(=O)O)ccc2N2CCCCC2)c1 (configuration not stated)	.	.	.	.	.	15µM
COc1ccc(N2CC(O)(c3ccc(OC(F)F)cc3)[N+]3=C2CCCC3)cc1 (configuration not stated)	.	-85.7	.	-72.5	.	.
CCCCSc1nnc([C@H](CC(C)C)NC(=O)OC(C)(C)C)o1	.	.	.	.	.	.
COC(=O)c1cn(NC(=O)/C=C/c2cc(OC)ccc2OC)c(=O)c2ccccc12	.	.	8.2µM	.	.	.
Cc1cccc(N2CCN(C(=O)c3c(-c4ccccc4)noc3C)CC2)c1C	?	.	3.7µM	.	?	3.7µM
Cc1ccc(N(CC(=O)Nc2cc(Cl)ccc2Oc2ccccc2)S(C)(=O)=O)cc1C	.	.	21µM	.	?	.
CC1CCCCN1C(=O)c1ccc(COc2ccc([N+](=O)[O-])cc2)o1 (configuration not stated)	.	.	18µM	.	.	?
CC(C)c1cc(Br)ccc1OCCCN1C(=O)NC(C)(C)C1=O	.	.	13µM	.	?	.
NC(=S)Cc1ccccc1Cl	18µM	.	.	.	.	.
COc1ccc(C2NC(=O)c3ccccc3O2)cc1 (configuration not stated)	.	.	?	.	.	.
CCOCCCNC(=O)c1ccc2c(c1)N(CC)C(=O)c1ccccc1S2=O (configuration not stated)	.	.	18µM	.	?	.
Cc1ccc(C(=O)N2CCN(c3cccc(Cl)c3)CC2)cc1-n1c(C)nc2cccnc21	/	/	.	/	.	/
Cc1cc(SCC(=O)NCc2ccccc2)nc(=O)[nH]1	/	/	.	/	.	/
CN(C)c1cccc(S(=O)(=O)N2CCCN(S(=O)(=O)c3ccc4c(c3)OCCO4)CC2)c1	/	/	.	/	.	/
N#Cc1cc2c(=O)n3ccccc3nc2n(-c2ccc(Cl)cc2)c1=O	?	.	.	.	.	0.52µM
Cc1cc(OCc2cc(C(=O)N(C)C3CCOC3)no2)cc(C)c1Cl (configuration not stated)	.	.	?	.	?	2.3µM
CC(CN1CCCCC1)OC(=O)C(C)(c1ccccc1)c1ccccc1 (configuration not stated)	.	.	?	.	?	?
Fc1ccc(N2CCN(c3cnc4ccccc4n3)CC2)cc1	.	.	.	.	.	.
COc1ccc2c(C)c(CCC(=O)NCc3ccc(Cl)cc3)c(=O)oc2c1C	/	/	.	/	.	/
CC1CC(C)CN(CCCNC(=O)c2ccc3c(c2)N(Cc2ccccc2)C(=O)c2ccccc2S3=O)C1 (configuration not stated)	?	.	.	.	.	12µM
COc1ccc(COCC(O)CN2CCN(S(=O)(=O)c3c(F)cccc3F)CC2)cc1OC (configuration not stated)	?	.	13µM	.	.	.
CCCN(CCC)CCN1C(=O)C2C(C(=O)Nc3cccc(SC)c3)C3C=CC2(O3)C1C(=O)NC1CCCCC1 (configuration not stated)	?	.	.	.	.	.
COc1cccc(NC(=O)CN(C)C(=O)C(CCSC)NC(=O)c2ccco2)c1 (configuration not stated)	.	.	18.4µM	.	.	.
CCC1=Nc2cc(C(=O)NC(C)c3ccccc3)ccc2Sc2ccc(Cl)cc21 (configuration not stated)	/	/	.	/	.	/
CC(=O)Nc1ccc(S(=O)(=O)N2CC3(C)CC2CC(C)(C)C3)cc1 (configuration not stated)	.	.	.	.	.	.
SMILES	SW480 rerep	KCNH2 WT inh	KB-V1 MDR tox	KCNH2 3.1 inh	KB-3-1 cytotox	MCF10A rerep
COc1ccc2[nH]c(=O)c(CN(CCc3ccccc3)Cc3nnnn3CC3CCCO3)cc2c1 (configuration not stated)	.	.	.	.	.	.
COc1ccc(NC(=O)C[C@H]2C(=O)N(c3ccccc3)C[C@@H]2C)cc1	/	.	.	.	.	/
COc1ccccc1N(C)S(=O)(=O)c1ccc(C(=O)NCCCN2CCCC2=O)cc1	/	.	.	.	.	/
O=C(CN1C(=O)CC(c2ccco2)Sc2ccccc21)Nc1cccc(C(F)(F)F)c1 (configuration not stated)	/	/	20.6µM	/	?	/
Cc1ccccc1-n1ncc2c(SCC(=O)NCc3cccs3)ncnc21	20.6µM	.	7.31µM	.	5.17µM	12.6µM
CCN(CC)Cc1nc2c(c(=O)[nH]1)C1(CCCCC1)Cc1ccccc1-2	?	.	.	.	.	5.8µM

Screening data (PubChem BioAssay)
